# FLuc modulator – counter-screen for miR-21 project: firefly luciferase inhibitors or activators; purified FLuc, Km substrates, luminescence inhibition; Potency, µM (top dose mostly 57.5 µM), for the others: at the highest dose activity change, negative = inhibition, actives largely listed as inhibitors; 360,000 compounds, 6.9% hits;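 note: plate controls were vehicle for no effect and reference inhibitor for full effect; nearly all actives have a fitted effect of over 55% in size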
# Target sequence (P08659 whole entry, looked up): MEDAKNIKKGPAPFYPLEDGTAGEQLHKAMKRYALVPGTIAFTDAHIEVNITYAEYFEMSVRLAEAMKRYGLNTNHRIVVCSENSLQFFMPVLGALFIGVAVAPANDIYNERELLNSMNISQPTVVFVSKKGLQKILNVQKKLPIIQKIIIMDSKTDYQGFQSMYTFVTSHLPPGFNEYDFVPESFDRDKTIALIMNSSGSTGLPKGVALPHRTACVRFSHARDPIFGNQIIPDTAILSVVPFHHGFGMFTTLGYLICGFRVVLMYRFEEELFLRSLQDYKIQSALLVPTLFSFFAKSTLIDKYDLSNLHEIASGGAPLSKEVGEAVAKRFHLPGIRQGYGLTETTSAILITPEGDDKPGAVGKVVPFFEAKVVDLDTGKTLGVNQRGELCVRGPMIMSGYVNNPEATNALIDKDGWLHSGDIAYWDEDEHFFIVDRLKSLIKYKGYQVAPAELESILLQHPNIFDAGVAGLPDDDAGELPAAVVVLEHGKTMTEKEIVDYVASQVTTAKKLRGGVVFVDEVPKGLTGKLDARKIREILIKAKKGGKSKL
#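 Purified P. pyralis luciferase (10nM final) with 10uM D-luciferin and 10uM ATP (Km levels) in 50mM Tris acetate pH 7.5, 10mM Mg acetate, 0.01% Tween-20, 0.05% BSA; qHTS 6-point titration, ~60 µM downward; luminescence read.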
# SMN2 splice enh – enhancers of SMN2 splice variant expression. AID 1458. Potency, µM (series often up to 46.1 µM), for inactives: at the highest dose activity change, positive = activation, hits mostly activators. 210,000 compounds, 2.8% hits. HEK293 SMN2-luciferase splicing reporter, luminescence, 30-36 h; note: % of control where 0% means no effect; nearly all actives have a fitted effect of over 55% in size
#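 HEK293 cells carry an SMN2 minigene-luciferase reporter in which exon 7 inclusion puts luciferase in frame. Cells were seeded at 2000 cells/well, attached for 10-12 hours, then exposed to compounds for 30-36 hours at 37C before ONE-Glo luminescence.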
# NPC1 promoter act – NPC1 promoter activation; Potency, µM (titrated, usually from 9.22 µM), inactives show at the top dose activation, usual class: activators; Huh7 NPC1 promoter luciferase reporter, 24 h; 320,000 compounds, 2.4% hits; AID 485313; note: % of control where 0% means no effect; nearly all actives have a fitted effect of over 60% in size
#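 Stably transfected Huh7 (NPC1 promoter→luciferase), 1500 cells/well in Opti-MEM + 10% FBS, 2 h settle, then compound 24 h at 37 °C. Luminescence after 10 min with Amplite reagent.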
# Rab9 promoter act – Rab9 promoter activation; Huh7 Rab9 promoter-luciferase reporter, luminescence, 24 h; Potency, µM (doses to about 9.22 µM), for the others: at the top dose activation, negative = inhibition, usual class: activators; 320,000 compounds, 2.8% hits; AID 485297; note: % of control where 0% means no effect; nearly all actives have a fitted effect of over 60% in size
#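 Using Huh7 cells stably transfected with Rab9 promoter–luciferase, compounds were incubated 24 h at 37 °C, 5% CO2; luciferase luminescence was read 10 min after reagent addition.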
# ELG1 genotoxic – inducers of genotoxicity in HEK293T ELG1-luciferase cells; HEK293T ELG1-luciferase reporter, luminescence, 16 h; Potency, µM (highest dose often 46 µM), inactives show at the top dose activity change, positive = activation, actives largely listed as activators; 330,000 compounds, 1.3% hits; AID 504466; note: % of control where 0% means no effect; nearly all actives have a fitted effect of over 60% in size
#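 Screening used a luciferase reporter fused to human ELG1 in HEK293T cells. Luminescence was read on a CCD plate imager after 16 hr exposure and 30 min ONE-Glo incubation.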
# Active calls of the source: *; ? = inconclusive; / = no result shown; [ ] = dose if it differs, or a comment. Only some compounds are listed: those with a hit (about 7.4% of all), similar ones and a draw of the others. Calls come from the whole dose curve; as a rule, active = well fitted curve in the direction sought with a large enough effect; inconclusive = small, poorly fitted or top-dose-only effect, or another doubt; inactive = no such curve, though single readings can be large; an effect the other way counts as inactive or inconclusive. Potency is the fitted concentration of half-maximal effect.
SMILES,FLuc modulator,SMN2 splice enh,NPC1 promoter act,Rab9 promoter act,ELG1 genotoxic
Cc1ccc(C(=O)Nc2ccc(Cl)cc2C)c(Cl)c1,1.7µM*,10µM*,0.89µM*,3.2µM*,2.9µM*
CC(=O)Nc1ccc2nc(NC(=O)c3ccc([N+](=O)[O-])o3)sc2c1,21µM*,/,12%,16%,-13%
COc1ccc(CC(=O)Nc2sc3c(c2C(=O)Nc2cccc(Cl)c2)CCCCC3)cc1,?,0%,/,/,/
CC(C)NC(=O)N1CCCC2(CCN(C(=O)c3csnn3)CC2)C1,/,6%,/,/,/
O=C(CSc1nccn1Cc1ccco1)Nc1ccccc1F,?,/,?,17%,?
COc1cccc([C@@H]2Oc3ccc(Br)cc3C[C@H]2O)c1,/,1%,/,/,/
CCn1nc(NS(=O)(=O)c2ccc(NC(C)=O)cc2)c2cc3cc(C)ccc3nc21,11µM*,/,9%,5%,12%
Cc1c(N=C2C=C(Br)C(=O)C(Br)=C2)c(=O)n(-c2ccccc2)n1C,15µM*,-3%,2%,23%,1%
COc1cccc(-c2nc(SCc3cc(=O)c4ccc(C)c(C)c4[nH]3)n[nH]2)c1,-1%,/,/,/,/
COc1ccc(-c2cc(C(=O)NCC(C)C)no2)cc1,2.4µM*,11µM*,1.4µM*,0.71µM*,2.6µM*
Cc1ccc(NC(=O)Cn2cc(S(=O)(=O)N3CCN(c4ccccc4F)CC3)c3ccccc3c2=O)cc1F,4%,1%,/,/,/
CCCCc1ccc(NC(=O)Cn2cnc3c(oc4ccccc43)c2=O)cc1,4%,/,/,/,/
Oc1ccc(/C=N/N2CCCCC2)cc1O,?,/,-22%,-3%[1.84 µM],?
CCOC(=O)c1cccc(NC(=O)/C=C/c2ccc3c(c2)OCO3)c1,1.9µM*,?,0.32µM*,0.32µM*,?
CC(C)c1ccc(/C=N/NC(=O)CCNC(=O)c2ccccc2)cc1,8.5µM*,/,?,?,23%
O=C(CCN1C(=O)c2ccccc2S1(=O)=O)Nc1ccc(Cl)cc1,-7%,/,-6%,6%,2%
CN(C(=O)c1ccno1)c1nnc(-c2ccccn2)s1,15µM*,-1%,12%,5%,14%
Cc1cc(C(=O)CSc2nncs2)c(C)n1Cc1ccco1,4.8µM*,3%,0.63µM*,0.71µM*,?
CCNC(=O)c1c(NC(=O)c2nc(S(=O)(=O)CC)ncc2Cl)sc2c1CCCC2,?,4%,/,/,/
COc1ccc(/C=C2\CCC(C3CCCC3)C2=O)cc1Cn1nc(C)cc1C (stereo not drawn),?,-26%,-3%,0%,2%
Cc1ccc(S(=O)(=O)N(C)C)cc1NC(=O)COC(=O)c1c(-c2ccccc2)noc1C,3%,/,-2%,0%,-8%
CN1C(=O)/C(=C/C=C2\SCCN2C)N(C)C1=S,17µM*,?,3.2µM*,2.5µM*,15µM*
CCOCCc1nnc(NC(=O)C(=O)c2cc(C)n(-c3ccc(C)cc3C)c2C)s1,-2%,/,/,/,/
COc1ccc(-n2nc(C(=O)NCC(=O)NCCCN3CC(C)CC(C)C3)c3ccccc3c2=O)cc1 (stereo not drawn),2%,/,2%,-4%,4%
COc1cc(/C=C2\SC(c3ccccc3)=NC2=O)cc(Cl)c1O,11µM*,-11%,-7%,-17%,0%
SMILES,FLuc modulator,SMN2 splice enh,NPC1 promoter act,Rab9 promoter act,ELG1 genotoxic
O=S(=O)(Nc1cccc(-c2ccc(N3CCCCCC3)nn2)c1)c1ccccc1,7.6µM*,/,/,/,/
O=c1oc2cc(Cl)ccc2n1CSc1nc2ccccc2s1,8.5µM*,25%,?,?,15µM*
O=C(N/N=C/c1cccc([N+](=O)[O-])c1O)c1cccs1,13µM*,-63%,-6%,-1%,0%
CC(=O)c1cccc(NC(=O)C(C)n2c(=O)cc(-c3ccccc3)c3c(C)nn(C)c32)c1 (stereo not drawn),-14%,/,/,/,/
CCOc1ccc(NC(=O)Cn2cnc3sc(C)c(S(=O)(=O)N4CCN(c5ccccc5OC)CC4)c3c2=O)cc1,5%,6%,/,/,/
CC(C)(C)c1ccc(C(=O)NC(CC(=O)O)c2ccc(OC3CCCC3)cc2)cc1 (stereo not drawn),19µM*,/,-6%,-6%,0%
Cc1ccc(NC(=O)CSc2ncc(S(=O)(=O)c3ccc(C(C)C)cc3)c(=O)[nH]2)cc1C,?,-3%,/,/,/
Cc1ccc(CN(Cc2ccco2)c2cnc(S(C)(=O)=O)nc2C(=O)Nc2ccc(Br)cc2)o1,-1%,/,/,/,/
Cc1ccccc1-c1nc2cc(Cl)ccc2c(=O)o1,-11%,/,-4%,1%,0%
CCCSCCCNC(=O)Cn1c(-c2cccs2)cc2ccccc21,-10%,/,/,/,/
NC(=O)c1c[nH]c2ccccc12,-10%,-2%,-2%,-3%,3%
Cn1cccc1C(=O)C(=O)Nc1ccc(Cl)cc1,1.9µM*,10µM*,0.79µM*,0.5µM*,?
O=C(O)[C@H](C1NCCS1)N1Cc2ccccc2C1 (stereo partly drawn),/,-7%[9.22 µM],/,/,/
Cn1nnnc1SCc1ccc(C(=O)Nc2nccs2)cc1,15µM*,11µM*,30%,?,?
COc1ccc2nc(NC(=O)CSc3ccccc3)sc2c1,17µM*,-11%,17%,13%,?
Cc1ccc(C(=O)NNC(=O)c2ccco2)cc1,17µM*,13µM*,?,?,?
Cc1cccc(-c2noc(-c3ccc(Cl)cc3[N+](=O)[O-])n2)c1,1.5µM*,?,0.71µM*,2.5µM*,?
Cc1ccc(CN2CCCn3nc(C(=O)NCCc4ccc(Cl)cc4)cc3C2=O)cc1,1%,/,/,/,/
O=C(Nc1ccc(OC(=O)c2ccco2)cc1)c1ccco1,4.8µM*,17%,9%,4%,7%
Cc1ccc(C(=O)O/N=C/c2c(C(F)(F)F)nn(C)c2Sc2ccc(Cl)cc2)cc1,?,-46%,0%,3%,-20%
CCOc1ccccc1NC(=O)C(=O)c1cc(C)n(-c2cccc(C)c2C)c1C,-2%,/,/,/,/
N/C(=N\O)C1COc2ccccc2O1 (stereo not drawn),-1%,-12%,-7%,-3%,6%
Cc1ccn2cc(-c3cccc(NC(=O)C(C)C)c3)nc2c1,6µM*,14µM*,25%,?,?
COc1cc(C(=O)N/N=C/c2cccc(Oc3ccccc3)c2)ccc1O,17µM*,/,-4%,4%,5%
S=c1[nH]c2cc(-c3ccccc3)ccc2o1,21µM*,/,5%,16%,4%
SMILES,FLuc modulator,SMN2 splice enh,NPC1 promoter act,Rab9 promoter act,ELG1 genotoxic
COc1ccc(CC(=O)NC2CC(=O)N(c3ccc(C)c(C)c3)C2)cc1OC (stereo not drawn),-4%,/,/,/,/
Cc1ccn2c(=O)nc(SCC(=O)c3ccccc3)nc2c1,15µM*,/,?,?,?
NC(=O)C1CCN(c2nc(-c3ccc(N4CCCCC4)nc3)cs2)CC1,4.8µM*,/,/,/,/
COc1ccccc1NC(=O)c1cc(=O)[nH]c2ccccc12,-3%,/,11%,11%,-1%
Cc1nn(-c2ccccc2)c2sc(C(=O)O)cc12,?,?,1%,3%,0%
Cc1cccc(CNc2cc(-c3cccc(C#N)c3)ncn2)c1,/,-25%,/,/,/

# Screens deposited in PubChem BioAssay by National Center for Advancing Translational Sciences (NCATS).
